Hits are enriched below; roughly 7.9% of the tested compounds scored in any of these assays.
HT1080NT lethal: kills 2HG-producing HT-1080-NT fibrosarcoma cells; HT-1080-NT fibrosarcoma viability, CellTiter-Glo ATP luminescence, 48 h; Potency, µM (series often up to 46.1 µM), for the others: at the highest dose activity, negative = less viability, hits mostly cytotoxic; 1.6% of 360,000 active; AID 686970;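 also: NT is the 2HG producing partner of a matched IDH1 knockdown line; 0% = DMSO-treated cells and -100% = media-only wells without cells; nearly all actives have a fitted effect of over 55% in size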
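A 48-hour cytotoxicity screen used HT-1080-NT cells plated 2 hours before compound delivery. ATP-based CellTiter-Glo luminescence measured viability, normalized to DMSO and no-cell controls.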
HT1080 IDH1KD tx: toxicity to HT-1080 IDH1 knockdown cells (counter line) | HT-1080 IDH1 knockdown viability, ATP luminescence, 48 h | Potency, µM (series often up to 46.1 µM), for the others: top-dose activity, negative = toxicity, actives largely listed as cytotoxic | 2% of 360,000 active;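 also: 0% = DMSO wells and -100% = cell-free medium wells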
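In this qHTS, HT-1080 cells depleted of IDH1 are exposed for 48 h at 37 °C to compound titrations. Toxicity is scored from CellTiter-Glo luminescence, with DMSO as full viability and medium alone as none.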
SW480 rereplic: DNA re-replication induction in SW480 cells; SW480 DNA re-replication, Hoechst DNA content imaging, 48 h; Potency, µM (top dose mostly 46.1 µM), inactives show top-dose re-replication activation, usual class: activators; 1.8% of 340,000 active; also: % of control where 0% means no effect; nearly all actives have a fitted effect of over 55% in size
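Image-based DNA-content assay: after two days of treatment, nuclei were labelled with the DNA dye Hoechst and imaged, and hits were compounds raising the count of nuclei showing high fluorescence intensity.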
KB-V1 cytotox: kills drug-selected multidrug resistant KB-V1 cells; AID 1347076; 3.4% of 400,000 active; KB-V1 MDR cells viability, CellTiter-Glo, 72 h; Potency, µM (top dose mostly 46.1 µM), actives largely listed as cytotoxic; also: % is scaled to controls: 0 for no effect and ±100 for the full control effect; nearly all actives have a fitted effect of over 60% in size
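KB-V1 cells (P-gp-expressing MDR subline of KB-3-1) in phenol-red-free DMEM with 10% FBS were exposed to library compounds over a concentration series for 72 h at 37 degrees C. Viability read by CellTiter-Glo luminescence; concentration-effect curves fitted after normalization.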
KB-3-1 cytotox: KB-3-1 parental cell cytotoxicity; 1.4% of 400,000 active; Potency, µM (doses to about 46.1 µM), usual class: cytotoxic; AID 1347075; KB-3-1 viability, CellTiter-Glo ATP luminescence, 72 h; also: % is scaled to controls: 0 for no effect and ±100 for the full control effect; nearly all actives have a fitted effect of over 60% in size
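Cytotoxicity in the drug-sensitive parental line KB-3-1 was scored as loss of CellTiter-Glo luminescence following 72 h incubation with compound. Values come from curve fitting of normalized concentration-response data.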
MCF10A rerep: induces DNA re-replication in MCF 10a normal breast cells. MCF 10A DNA re-replication, Hoechst nuclear intensity, 48 h. 2.9% of 350,000 active. Potency, µM (titrated, usually from 46.1 µM), without a hit: top-dose activity, positive = re-replication, most hits filed as activators. AID 624296; also: % of control where 0% means no effect; nearly all actives have a fitted effect of over 50% in size
An asterisk follows results filed as active; i = inactive; ? = inconclusive; / = not tested or not shown; [ ] = dose if it differs, or a comment. Calls follow the shape of the dose curve; as a rule, active = well fitted curve in the direction sought with a large enough effect; inconclusive = small, poorly fitted or top-dose-only effect, or another doubt; inactive = no such curve, though single readings can be large; an effect the other way counts as inactive or inconclusive. Potency is read from the fitted curve at half-maximal effect.

SMILES	HT1080NT lethal	HT1080 IDH1KD tx	SW480 rereplic	KB-V1 cytotox	KB-3-1 cytotox	MCF10A rerep
Cc1cccc(OCCCN2CCCCCC2)c1	2%	9%[9.24 µM]	3%	i	i	-4%
CN(C)/C=N/c1nc2c(ncn2C2CC(O)C(CO)O2)c(=O)[nH]1 (centres undefined)	/	/	/	i	i	/
CCOc1ccc(S(=O)(=O)Nc2ccc(F)cc2)c(C)c1C	6%[9.24 µM]	10µM*	0%	i	i	?
O=C(NNC(=O)c1ccccc1Cl)c1cccs1	20%	21%	1%	?	i	-3%
COc1ccc(OC)c(NC(=O)COC(=O)c2c3c(nc4ccccc24)CCCC3)c1	?	?	1%	26µM*	26µM*	?
Cc1ccc(C(C(=O)NC2CCCC2)N(C(=O)CCC(=O)Nc2cc(C)on2)c2ccccc2)cc1 (centres undefined)	8%	18%	-1%	i	i	0%
CCN(CC)c1ccc(NC(=O)c2ccccc2F)cc1S(=O)(=O)Nc1ccccc1OC	3%	-8%	-79%	9.2µM*	i	2%
N/C(CCS(=O)(=O)c1ccc(Cl)cc1)=N\OC(=O)c1ccccc1C(F)(F)F	?	21µM*	?	?	?	?
C[C@H](CO)N1C[C@H](C)[C@@H](CN(C)Cc2ccccc2)Oc2c(NC(=O)Cc3ccccc3)cccc2C1=O	?	?	-5%	?	23µM*	?
CCN(CC)c1ccc(NC(=O)c2cc(OC)cc(OC)c2)c(C)c1	3.7µM*	4.6µM*	4.6µM*	1.2µM*	0.92µM*	2.1µM*
Cn1c(=O)c2c(nc(SCCN3CCCCC3)n2C)n(C)c1=O	4%	3%	-5%	i	i	1%
COc1ccc(Nc2nc3ccccc3nc2-n2nc(C)cc2C)cc1	8%	6%	?	i	i	16µM*
Cc1ccc(S(=O)(=O)/N=C2\C=C(Nc3cccc(C(=O)O)c3)C(=O)c3ccccc32)cc1	23µM*	21µM*	?	i	23µM*	?
CCc1cccc(Nc2c3c(nc4ncnn24)CCC3)c1	11%	-1%	0%	18µM*	i	1%
CCn1c(SCC(=O)Nc2ccc(OC)c(OC)c2)nnc1-c1cnccn1	16%	4%	-1%	i	i	8%
CCOc1ccccc1N1CC(O)=C(c2nc3ccccc3s2)C1=N	2.8µM*	2.8µM*	-1%	?	9.2µM*	3%
O=C1OC(Nc2ccc3c(c2)OCO3)c2ccccc21 (centres undefined)	?	18µM*	?	?	?	?
O=C(Nc1cccc(C(F)(F)F)c1)c1cc(-c2ccc(Cl)cc2)on1	/	/	/	i	i	/
COC(=O)c1ccc(Cn2c(=O)cc(C(F)(F)F)c3c(C)nn(C)c32)cc1	/	/	/	i	i	/
Cc1cnc(NC(=O)c2c(Cl)cnn2C)s1	8%	17%	-13%	i	i	-3%
CCOC(=O)/C(C#N)=C/c1cn(CCOc2ccc(OC)cc2)c2ccccc12	-6%	-3%	4%	i	i	16µM*
Cc1ccc(NC(=O)Cn2c(=O)n(CCCS(=O)(=O)C3CCCCC3)c(=O)c3ccccc32)cc1F	/	/	/	i	i	/
OC(COc1ccccc1)CN1CCN(CC(O)COc2ccccc2)CC1 (centres undefined)	-1%	-9%	-50%	i	i	?
Cc1nc(-c2ccc(C)c(N3CCN(C(=O)Nc4ccccc4C(F)(F)F)CC3)c2)no1	/	/	/	i	i	/
COc1cc(OC)cc(C(=O)OCC(=O)NC2CCCCCC2)c1	6%[9.24 µM]	5%	?	i	i	0%
SMILES	HT1080NT lethal	HT1080 IDH1KD tx	SW480 rereplic	KB-V1 cytotox	KB-3-1 cytotox	MCF10A rerep
COc1ccc([N+](=O)[O-])cc1COc1cc(C)cc2oc(=O)cc(-c3ccccc3)c12	?	?	?	6.5µM*	21µM*	12µM*
O=C(N/N=C/c1ccc2c(c1)OCO2)c1ccc2c(c1)OCCO2	?	23µM*	?	i	16µM*	?
CCn1c2ccccc2c2cc(NC(=O)c3ccc(C)c([N+](=O)[O-])c3)ccc21	5%	15%	-3%	i	?	-1%
CCOC(=O)C1=C[C@@H](C(C)(C)C)N(S(=O)(=O)c2ccc(C)cc2)[C@H]1c1ccc(OC)cc1	-4%	-3%	/	i	?	/
CC(C)(C)n1nc2c(c1NC(=O)c1cc(Cl)ccc1[N+](=O)[O-])CS(=O)(=O)C2	6%	0%	-16%	i	i	-5%
c1ccc(CNc2ccc3c(c2)ncn3C2CCCCC2)nc1	4%	7%	23µM*	i	i	21µM*
COC(=O)c1c(NC(=O)Cc2ccccc2)sc2c1C(C(=O)OC)CC2 (centres undefined)	17%	0%	-11%	i	i	19%
COc1ccc(NC(=O)CSc2nc(C3CC3)nc3ccccc23)c(OC)c1	-1%	-22%	3%	?	i	1%
CCCCNC(=O)C1CCN(c2nc(OC)nc(OC)n2)CC1	25%	10%	-1%	21µM*	i	5%
CCCNC(=O)c1cccc(S(=O)(=O)N2CC3(C)CC2CC(C)(C)C3)c1 (centres undefined)	-8%	-13%	1%	2.1µM*	i	6%
C=CCN1CCC(=O)C(C(=O)OCC)=C1C(=O)OCC	13%	0%	-15%[9.22 µM]	i	i	-3%
COc1ccccc1Nc1nc2ccc(C)cc2cc1C#N	15%	13%	5%	i	i	8%
Cc1cc(C)nc(SCc2ccc(C(=O)N/N=C/c3cccc(O)c3O)cc2)n1	?	2.3µM*	?	?	?	?
CC(=O)Nc1ccc(CNc2nc(NCC3CC3)nc3ccsc23)cc1	?	?	/	i	i	/
C/C(=N\NC(=O)CCCNc1ccc(C)cc1)c1ccccn1	-4%	?	?	6.5µM*	i	?
CC(C)CCNC(=O)c1ccc2c(c1)ncn2C1CCCCC1	-1%	-16%	-14%	13µM*	i	25%
